# The list is not random: actives were taken first. Their share in the collection is about 0.45%.
# LRH-1 inv ag = LRH-1 (NR5A2) inverse agonists, primary screen, cell-based, luminescence, HEK293T, StAR-luciferase reporter. LRH-1 transfected, 24 h. 360,000 compounds, 0.13% hits. Nuclear receptor subfamily 5 group A member 2 (Homo sapiens), O00482. inhibition, % at 3.6 µM;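 active = inhibition above the mean inhibition of all tested compounds plus 3 SD, cut at about 73% in these data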;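 also: 0% = DMSO wells and 100% = reporter-only cells lacking LRH-1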
# SRC2 inh = inhibition of GAL4-SRC2 driven luciferase reporter, primary screen, SRC2 inhibitor project, cell-based, luminescence; Nuclear receptor coactivator 2 (Homo sapiens), Q15596; HEK293 GAL4-SRC2 luciferase reporter; inhibition, % at 9 µM; 370,000 compounds, 0.17% hits; AID 651957, 2012;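 active = inhibition above the mean inhibition of all tested compounds plus 3 SD, set per campaign, cut at about 52% in these data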;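 also: 0% = DMSO treated cells and 100% = cells given Gossypol at 36 µM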
# SRC3 inh = SRC3 coactivator transcriptional activity inhibitors, primary screen, cell-based, luminescence; AID 588352, 2011; inhibition, % at 3.6 µM; Nuclear receptor coactivator 3 (Homo sapiens), Q9Y6Q9; HEK293 GAL4-SRC3 luciferase reporter; 360,000 compounds, 0.17% hits;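 active = inhibition above a per-campaign cutoff, the mean of all compounds plus 3 SD, cut at about 60% in these data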;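 also: 0% = DMSO-treated cells and 100% = gossypol-treated cells at 36 µM; higher means less SRC3-driven luciferase light from the GAL4 reporter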
# SRC1 inh = SRC1 coactivator transcriptional activity inhibitors, primary screen, cell-based, luminescence. Nuclear receptor coactivator 1 (Homo sapiens), Q15788. HEK293 GAL4-SRC1 luciferase reporter. inhibition, % at 3.6 µM. 360,000 compounds, 0.12% hits. AID 588354, 2011;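 active = inhibition above the campaign mean plus 3 SD, with each screening campaign given its own cutoff, cut at about 60% in these data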;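 also: 0% = DMSO treated cells and 100% = gossypol at 36 µM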
# Target sequence (Q15788 whole entry, looked up, the tested form may be a part): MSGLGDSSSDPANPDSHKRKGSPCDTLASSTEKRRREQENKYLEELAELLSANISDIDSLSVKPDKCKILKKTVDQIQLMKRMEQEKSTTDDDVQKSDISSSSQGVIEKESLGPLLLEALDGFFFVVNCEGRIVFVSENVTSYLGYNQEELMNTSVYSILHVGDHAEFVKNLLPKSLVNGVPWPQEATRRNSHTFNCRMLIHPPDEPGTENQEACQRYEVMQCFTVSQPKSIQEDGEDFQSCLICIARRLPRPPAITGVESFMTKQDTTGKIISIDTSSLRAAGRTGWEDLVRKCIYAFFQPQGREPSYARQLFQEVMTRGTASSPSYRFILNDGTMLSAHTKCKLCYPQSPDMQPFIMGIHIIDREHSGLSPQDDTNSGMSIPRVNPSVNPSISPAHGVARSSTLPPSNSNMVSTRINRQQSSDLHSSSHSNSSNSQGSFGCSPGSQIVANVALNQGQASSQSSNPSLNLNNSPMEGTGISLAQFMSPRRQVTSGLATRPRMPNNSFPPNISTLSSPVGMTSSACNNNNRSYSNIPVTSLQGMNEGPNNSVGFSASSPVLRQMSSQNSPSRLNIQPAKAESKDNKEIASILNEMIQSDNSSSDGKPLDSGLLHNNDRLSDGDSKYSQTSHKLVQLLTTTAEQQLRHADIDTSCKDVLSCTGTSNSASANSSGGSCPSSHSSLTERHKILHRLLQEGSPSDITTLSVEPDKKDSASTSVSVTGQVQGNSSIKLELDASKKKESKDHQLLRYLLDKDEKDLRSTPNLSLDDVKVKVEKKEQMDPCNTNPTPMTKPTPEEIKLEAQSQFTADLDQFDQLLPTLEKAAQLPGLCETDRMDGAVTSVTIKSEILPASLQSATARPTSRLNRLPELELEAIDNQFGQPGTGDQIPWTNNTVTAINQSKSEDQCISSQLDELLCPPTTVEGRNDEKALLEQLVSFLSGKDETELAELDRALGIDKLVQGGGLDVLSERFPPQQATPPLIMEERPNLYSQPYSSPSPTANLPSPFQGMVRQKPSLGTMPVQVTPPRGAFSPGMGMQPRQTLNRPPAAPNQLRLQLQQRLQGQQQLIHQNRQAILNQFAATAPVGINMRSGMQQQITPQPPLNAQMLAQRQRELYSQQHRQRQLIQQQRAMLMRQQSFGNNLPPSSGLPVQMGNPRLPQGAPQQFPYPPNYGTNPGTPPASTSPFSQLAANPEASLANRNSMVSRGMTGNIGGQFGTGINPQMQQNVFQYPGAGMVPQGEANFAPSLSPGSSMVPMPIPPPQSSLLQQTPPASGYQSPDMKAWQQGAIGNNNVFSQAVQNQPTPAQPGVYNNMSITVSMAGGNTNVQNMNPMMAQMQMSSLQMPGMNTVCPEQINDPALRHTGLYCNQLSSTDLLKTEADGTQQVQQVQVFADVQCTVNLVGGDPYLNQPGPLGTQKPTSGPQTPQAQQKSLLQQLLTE
# LGR2 inh = inhibitors of bursicon-induced LGR2 CRE-luciferase signal, primary screen, cell-based, HEK293, CRE-luciferase reporter, bursicon stimulation. Drosophila bursicon receptor LGR2 (rickets). bursicon-stimulated, 4 h. inhibition, % at 9.99 µM. 380,000 compounds, 0.35% hits. AID 720647, 2013;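 active = drop in luminescence signal, shown as inhibition above about 50% in the replicate tests, limit read from the data, passing the limit was not always enough; inconclusive = probably only some replicates passing the limit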;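 also: agonist challenge used bursicon conditioned medium at about half maximal strength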
# Active calls of the source: *; ? = inconclusive; . = no result given; ! = not confirmed by another sample.
SMILES,LRH-1 inv ag,SRC2 inh,SRC3 inh,SRC1 inh,LGR2 inh
COCCN(C(=O)CCC(=O)Nc1cc(C)on1)C(C(=O)NC1CCCC1)c1ccccc1C (stereo unspecified),3,-2,11,-6,29
O=Nc1c(O)c2ccccc2c2ccccc12,41,52,19,6,82*
Nc1nc(N)c2cc(Sc3ccc(Cl)cc3)ccc2n1,18,0,-8,-32,0
O=C(C[C@H]1C=C[C@H](NC(=O)C2CCOCC2)[C@H](CO)O1)Nc1ccccc1,.,.,.,.,19
C(=Cc1c[nH]c2ccccc12)c1nccc2ccccc12,-116,-47,-60,-101,94*
O=S(=O)(/C(=C/c1ccc(C(F)(F)F)cc1)c1nc2ccccc2[nH]1)c1ccccc1,2,48,55,-19,?
O=C(N/N=C\c1ccc([N+](=O)[O-])o1)C1COc2ccccc2O1 (stereo unspecified),45,62*,39,30,17
COc1ccc(CN(C)C[C@@H]2Oc3ccc(NS(=O)(=O)c4cccs4)cc3C(=O)N([C@@H](C)CO)C[C@@H]2C)cc1,.,.,.,.,10
Cc1noc(C)c1S(=O)(=O)N(C)C[C@H]1Oc2ccc(NC(=O)Nc3ccccc3)cc2CC(=O)N([C@H](C)CO)C[C@@H]1C,.,.,.,.,13
C[C@@H]1CCCCO[C@H](CN(C)Cc2ccc3c(c2)OCO3)[C@H](C)CN([C@@H](C)CO)C(=O)c2cc(NC(=O)Nc3ccc(F)cc3)ccc2O1,.,.,.,.,6
C[C@H](CO)N1C[C@H](C)[C@H](CN(C)Cc2ccncc2)OCCCC[C@H](C)Oc2ccc(NC(=O)Nc3ccc(F)cc3)cc2C1=O,.,.,.,.,-12
CCC(C)(C)C1CCc2[nH]nc(C(=O)NC3CCCC3)c2C1 (stereo unspecified),-7,-6,-44,1,.
Cc1cc(N)ccc1NC(=O)c1ccccc1,0,15,12,-14,.
COc1cccc(-c2nc3ccccc3s2)c1,-106,-85,-76,-101,.
CC(C)(C)OC(=O)NCCCCCNC(=O)c1nc[nH]c1C(=O)NCC(=O)OCc1ccccc1,-3,2,15,6,85*
Cn1c(/C=C/c2ccccc2)nc2ccccc21,-65,16,-37,-54,80*
O=C(c1ccc(CSc2nc3ccncc3[nH]2)cc1)N1CCN(c2cccc(Cl)c2)CC1,10,7,3,18,65*
O=C(CC1CC1)N1CC(=O)N2[C@H](CO)[C@H](c3ccc(C#Cc4ccccc4)cc3)[C@@H]2C1,.,.,.,.,7
CCCC(=O)N1CCC2(CC1)CN(C(=O)Nc1ccc(F)cc1)[C@H](CO)c1c2c2ccc(OC)cc2n1C,.,.,.,.,-9
c1ccc(Cn2ncc3c(N4CCN(c5ccccc5)CC4)ncnc32)cc1,3,-2,-9,-5,66*
O=C(CCc1nnc(-c2ccc(-c3ccccc3)cc2)o1)NCCc1ccccn1,-21,59*,-9,-29,-29
O=C(C1CC1)N1C[C@@H]2N[C@H](C1)C2c1ccc(-c2cccc(F)c2)cc1 (stereo partly specified),.,.,.,.,61*!
COCCn1c(C)cc(C2=NNC(=Nc3ccc(Cl)cc3Cl)SC2)c1C,12,11,4,-8,.
CCOc1ccc(NC(=O)c2ccccn2)cc1,-26,47,23,-2,95*
O=C(CCc1nnc(Cc2ccc(-c3ccccc3)cc2)o1)NCCc1ccccn1,3,5,1,-32,-22
SMILES,LRH-1 inv ag,SRC2 inh,SRC3 inh,SRC1 inh,LGR2 inh
O=C(c1ccncc1)N1CC(=O)N2[C@@H](CO)[C@H](c3ccc(-c4ccccc4F)cc3)[C@@H]2C1,.,.,.,.,-2
O=C1/C(=C/c2ccncc2)CCC/C1=C\c1ccncc1,30,74*,-22,-165,95*
CCOc1ccc(C(=O)Nc2nnc(SCC(=O)NCC3CCCO3)s2)cc1 (stereo unspecified),-96,-20,-35,-104,78*
Nc1cc2sc(-c3ccc(C(=O)O)cc3)nc2cc1Cl,-119,-49,-51,-102,?
C=C1C(=O)[C@]23C[C@H]1CC[C@H]2[C@]1(C)CCC[C@@](C)(C(=O)OC)[C@H]1C[C@@H]3O,.,84*,.,.,.
Cc1cc(C(=O)COc2cccnc2[N+](=O)[O-])c(C)n1-c1ccccc1,36,49,66*,69*,-19
CC(=O)CSc1ccc(-c2nc3cc(C)c(C)cc3[nH]2)cn1,0,63*,46,21,98*
COCCN(C(=O)CCl)C(C(=O)NC1CCCCC1)c1ccccc1C (stereo unspecified),28,54*,59,22,9
O=C(NCc1ccccc1)C(=O)Nc1cccc(C(=O)O)c1,-169,-55,-96,-143,84*
C[C@H](CO)N1C[C@H](C)[C@H](CN(C)C(=O)Nc2ccc(F)cc2)Oc2ncc(C#Cc3cccc(F)c3)cc2C1=O,.,.,.,.,1
Nc1ccn([C@@H]2O[C@H](CO)[C@@H](O)[C@@H]2O)c(=O)n1,8,22,30,13,3
COc1ccc(-c2nc(-c3ccncc3)no2)c(OC)c1,-134,-18,-70,-83,66*
C1CCCCCC2(CCCCC1)OCC(CN1CCOCC1)O2 (stereo unspecified),7,-16,6,12,13
CCCCN(CC)CCCNC(=O)c1cn(CC)c2ccc(S(=O)(=O)N3CCc4ccccc4C3)cc2c1=O,-28,-13,7,2,85*
N=c1c2c(-c3ccccc3)c(-c3ccccc3)n(Cc3ccco3)c2ncn1CCCn1ccnc1,35,-34,68*,56,.
COc1cc(/C=C2\CCC/C(=C\c3ccc(O)c(OC)c3)C2=O)ccc1O,-26,13,3,-2,-3
COc1ccccc1/C=C/C(=O)c1ccccc1,-23,-31,-53,-55,-58
O=C(Nc1nc2ccccc2s1)c1ccc2sc([C@H]3C[C@H](O)[C@@H](CO)O3)nc2c1,-80,-46,-110,-82,98*
O=C(c1ccc(F)cc1)N1C[C@@H]2N[C@H](C1)C2c1ccc(-c2ccccc2F)cc1 (stereo partly specified),.,.,.,.,12
COc1ccc(-c2noc(CCCC(=O)Nc3ccc(C(N)=O)cc3)n2)cc1,5,65*,22,15,.
O=C(C[C@@H]1CC[C@@H]2[C@H](COC[C@H](O)CN2Cc2ccccc2F)O1)N[C@@H]1CCN(Cc2ccccc2)C1,.,.,.,.,16
Cc1cccc(-n2ncc3c(N4CCOCC4)ncnc32)c1,-42,19,-26,-36,90*
